Inconclusive results are not listed. Activity calls are given as the source filed them. Calls follow the shape of the dose curve; as a rule, active = well fitted cell-killing curve with a large enough effect; inconclusive = small, poorly fitted or top-dose-only effect, or effect the other way; inactive = flat fitted curve, though single readings scatter.
Columns and labels:
Test in all cases: Primary qHTS to identify gynecologic anti-cancer compounds using libraries of approved drugs and bioactive compounds (AID 1345084); also: nearly all actives have a fitted effect of over 55% in size
C33A = details: Gynecologic cancer cell panel viability, ATPlite luminescence, 48 h; series mostly up to 57.5 µM
How it was run: (§1)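 Five-concentration response, 48 h; readout is ATP-driven luciferase luminescence.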

CAOV3 = details: Gynecologic cancer cell panel viability, ATPlite luminescence, 48 h; series mostly up to 57.5 µM
How it was run: as §1

CASKI = details: Gynecologic cancer cell panel viability, ATPlite luminescence, 48 h; series mostly up to 57.5 µM
How it was run: as §1

Es-2 = details: Gynecologic cancer cell panel viability, ATPlite luminescence, 48 h; series mostly up to 57.5 µM
How it was run: as §1

HeLa = details: Gynecologic cancer cell panel viability, ATPlite luminescence, 48 h; series mostly up to 57.5 µM
How it was run: as §1

Hek293T = details: Gynecologic cancer cell panel viability, ATPlite luminescence, 48 h, control line for the selectivity index; series mostly up to 57.5 µM
How it was run: as §1

JEG-3 = details: Gynecologic cancer cell panel viability, ATPlite luminescence, 48 h; series mostly up to 57.5 µM
How it was run: as §1

OV90 = details: Gynecologic cancer cell panel viability, ATPlite luminescence, 48 h; series mostly up to 57.5 µM
How it was run: as §1

PA-1 = details: Gynecologic cancer cell panel viability, ATPlite luminescence, 48 h; series mostly up to 57.5 µM
How it was run: as §1

SKOV3 = details: Gynecologic cancer cell panel viability, ATPlite luminescence, 48 h; series mostly up to 57.5 µM
How it was run: as §1

Tov-21-G = details: Gynecologic cancer cell panel viability, ATPlite luminescence, 48 h; series mostly up to 57.5 µM
How it was run: as §1

Tov112D = details: Gynecologic cancer cell panel viability, ATPlite luminescence, 48 h; series mostly up to 57.5 µM
How it was run: as §1
% is scaled to controls: 0 for no effect and ±100 for the full control effect.

COc1cc(OC)cc(-c2ccc3c(-c4ccc(F)cc4)[nH]nc3n2)c1
inactive: Potency (C33A) | Potency (CAOV3) | outcome (CASKI) | Potency (Es-2) | Potency (HeLa) | Potency (Hek293T) | Potency (JEG-3) | Potency (OV90) | Potency (PA-1) | Potency (SKOV3) | Potency (Tov-21-G) | Potency (Tov112D)

CC1C2=CC(=O)OC2(O)CC2C1CCC1C(C)(C)CCC(O)C21C (stereo not given)
inactive: Potency (C33A) | Potency (CAOV3) | outcome (CASKI) | Potency (Es-2) | Potency (HeLa) | Potency (Hek293T) | Potency (JEG-3) | Potency (OV90) | Potency (PA-1) | Potency (SKOV3) | Potency (Tov-21-G) | Potency (Tov112D)

CC(NC(=O)c1ccccc1N)C(=O)O (stereo not given)
inactive: Potency (C33A) | Potency (CAOV3) | outcome (CASKI) | Potency (Es-2) | Potency (HeLa) | Potency (Hek293T) | Potency (JEG-3) | Potency (OV90) | Potency (PA-1) | Potency (SKOV3) | Potency (Tov-21-G) | Potency (Tov112D)

CC(C)N(CCCNC(=O)Nc1ccc(C(C)(C)C)cc1)C[C@H]1O[C@@H](n2ccc3c(N)ncnc32)[C@H](O)[C@@H]1O
inactive: Potency (C33A) | Potency (CAOV3) | outcome (CASKI) | Potency (Es-2) | Potency (HeLa) | Potency (Hek293T) | Potency (JEG-3) | Potency (OV90) | Potency (PA-1) | Potency (SKOV3) | Potency (Tov-21-G) | Potency (Tov112D)

O=C(OC1C=C(CO)C2C(OC3OC(CO)C(O)C(O)C3O)OC=CC12O)c1ccc(O)cc1 (stereo not given)
inactive: Potency (C33A) | Potency (CAOV3) | outcome (CASKI) | Potency (Es-2) | Potency (HeLa) | Potency (Hek293T) | Potency (JEG-3) | Potency (OV90) | Potency (PA-1) | Potency (SKOV3) | Potency (Tov-21-G) | Potency (Tov112D)

C=C(CCO[C@@H]1O[C@H](CO)[C@@H](O)[C@H](O)[C@H]1O)C(=O)O
inactive: Potency (C33A) | Potency (CAOV3) | outcome (CASKI) | Potency (Es-2) | Potency (HeLa) | Potency (Hek293T) | Potency (JEG-3) | Potency (OV90) | Potency (PA-1) | Potency (SKOV3) | Potency (Tov-21-G) | Potency (Tov112D)

CC1(C)CC2C3=CCC4[C@@]5(C)CC[C@H](OC6OCC(O)C(OC7OC(CO)C(O)C(O)C7O)C6O)C(C)(C)C5CC[C@@]4(C)[C@]3(C)C[C@H](O)[C@@]2(CO)[C@H](OC(=O)c2ccccc2)C1 (stereo not given in full)
inactive: activity change, negative = cytotoxicity (C33A) -0.821% [at 11.6 µM] | activity change, negative = cytotoxicity (CAOV3) -7.46% [at 11.6 µM] | activity change, negative = cytotoxicity (CASKI) -3.21% [at 11.6 µM] | activity change, negative = cytotoxicity (Es-2) -3.08% [at 11.6 µM] | activity change, negative = cytotoxicity (HeLa) 2.29% [at 11.6 µM] | activity change, negative = cytotoxicity (Hek293T) 17.5% [at 11.6 µM] | activity change, negative = cytotoxicity (JEG-3) 8.97% [at 11.6 µM] | activity change, negative = cytotoxicity (OV90) 18.5% [at 11.6 µM] | activity change, negative = cytotoxicity (PA-1) 10.1% [at 11.6 µM] | activity change, negative = cytotoxicity (SKOV3) 0% [at 11.6 µM] | activity change, negative = cytotoxicity (Tov-21-G) 6.98% [at 11.6 µM] | activity change, negative = cytotoxicity (Tov112D) -1.17% [at 11.6 µM]

C[C@H]1CC[C@@]2(OC1)O[C@H]1CC3C4CC[C@H]5C[C@@H](O)CC[C@]5(C)C4CC(=O)[C@]3(C)[C@H]1[C@@H]2C (stereo not given in full)
inactive: Potency (C33A) | Potency (CAOV3) | outcome (CASKI) | Potency (Es-2) | Potency (HeLa) | Potency (Hek293T) | Potency (JEG-3) | Potency (OV90) | Potency (PA-1) | Potency (SKOV3) | Potency (Tov-21-G) | Potency (Tov112D)

C=C1C(OC(C)=O)C(=O)C2C(C)(C)C(O)CCC2(C)C1CC(OC(C)=O)/C(C)=C/COC(C)=O (stereo not given)
inactive: Potency (C33A) | Potency (CAOV3) | outcome (CASKI) | Potency (Es-2) | Potency (HeLa) | Potency (Hek293T) | Potency (JEG-3) | Potency (OV90) | Potency (PA-1) | Potency (SKOV3) | Potency (Tov-21-G) | Potency (Tov112D)

CC1(C)CC[C@]2(C(=O)O)CC[C@]3(C)C(=CCC4[C@@]5(C)C[C@@H](O)[C@H](O)[C@@](C)(CO)C5CC[C@]43C)C2C1 (stereo not given in full)
inactive: Potency (C33A) | Potency (CAOV3) | outcome (CASKI) | Potency (Es-2) | Potency (HeLa) | Potency (Hek293T) | Potency (JEG-3) | Potency (OV90) | Potency (PA-1) | Potency (SKOV3) | Potency (Tov-21-G) | Potency (Tov112D)

C/C=C(/C)C(=O)O[C@H]1C[C@]2(C)O[C@@H]2[C@@H](OC(C)=O)[C@@]2(C)CC[C@@](O)(C(C)C)[C@H]12
inactive: Potency (C33A) | Potency (CAOV3) | outcome (CASKI) | Potency (Es-2) | Potency (HeLa) | Potency (Hek293T) | Potency (JEG-3) | Potency (OV90) | Potency (PA-1) | Potency (SKOV3) | Potency (Tov-21-G) | Potency (Tov112D)

CC1(O)CCC2C(C3C1CCC3(C)O)C2(C)C (stereo not given)
inactive: Potency (C33A) | Potency (CAOV3) | outcome (CASKI) | Potency (Es-2) | Potency (HeLa) | Potency (Hek293T) | Potency (JEG-3) | Potency (OV90) | Potency (PA-1) | Potency (SKOV3) | Potency (Tov-21-G) | Potency (Tov112D)

CCC[C@H](N[C@@H](C)C(=O)N1[C@H](C(=O)O)C[C@@H]2CCCC[C@@H]21)C(=O)O
inactive: Potency (C33A) | Potency (CAOV3) | outcome (CASKI) | Potency (Es-2) | Potency (HeLa) | Potency (Hek293T) | Potency (JEG-3) | Potency (OV90) | Potency (PA-1) | Potency (SKOV3) | Potency (Tov-21-G) | Potency (Tov112D)

CC(C)(O)/C=C/C(=O)[C@](C)(O)[C@H]1[C@H](O)C[C@@]2(C)[C@@H]3CC=C4[C@@H](C=C(O[C@@H]5O[C@H](CO)[C@@H](O)[C@H](O)[C@H]5O)C(=O)C4(C)C)[C@]3(C)C(=O)C[C@]12C
inactive: Potency (C33A) | Potency (CAOV3) | outcome (CASKI) | Potency (Es-2) | Potency (HeLa) | Potency (Hek293T) | Potency (JEG-3) | Potency (OV90) | Potency (PA-1) | Potency (SKOV3) | Potency (Tov-21-G) | Potency (Tov112D)

C=Cc1ccc(O[C@@H]2O[C@H](CO[C@@H]3O[C@@H](C)[C@H](O)[C@@H](O)[C@H]3O)[C@@H](O)[C@H](O)[C@H]2O)cc1
inactive: Potency (C33A) | Potency (CAOV3) | outcome (CASKI) | Potency (Es-2) | Potency (HeLa) | Potency (Hek293T) | Potency (JEG-3) | Potency (OV90) | Potency (PA-1) | Potency (SKOV3) | Potency (Tov-21-G) | Potency (Tov112D)
